Consider 35 molecules from PubChem BioAssay (NCATS).

Assay [1] in a line: qHTS of pediatric cancer cell lines to identify multiple opportunities for drug repurposing: Primary screen for Saos-2 cells (AID 1347097). Further: nearly all actives have a fitted effect of over 40% in size. Further: potency means the concentration at half of the fitted maximal effect. The method, boiled down: (§1)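 Viability was measured as metabolically active cells after 48 hours of treatment, read by CellTiter-Glo luminescence. Compounds were tested at multiple final concentrations, giving concentration-response curves.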

Assay [2] can be described thus: qHTS of pediatric cancer cell lines to identify multiple opportunities for drug repurposing: Primary screen for SK-N-SH cells (AID 1347098). Further: nearly all actives have a fitted effect of over 65% in size. Further: potency means the concentration at half of the fitted maximal effect. The method, boiled down: (§2)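 Cells (500-1,000/well) rested 5 h, then received compounds for 48 h; metabolically active cells were measured by CellTiter-Glo luminescence. Final concentrations spanned up to 46 µM (MIPE, 11-point) or 0.59 nM-46 µM (NPC, 8-point) in primary screens, 11-point in follow-ups.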

The nature of assay [3]: qHTS of pediatric cancer cell lines to identify multiple opportunities for drug repurposing: Primary screen for LAN-5 cells (AID 1347100). Further: potency means the concentration at half of the fitted maximal effect. The method, boiled down:
as §2

A short description of assay [4]: qHTS of pediatric cancer cell lines to identify multiple opportunities for drug repurposing: Primary screen for BT-12 cells (AID 1347101). Further: nearly all actives have a fitted effect of over 25% in size. Further: potency means the concentration at half of the fitted maximal effect. The method, boiled down:
as §2

Assay [5] can be described thus: qHTS of pediatric cancer cell lines to identify multiple opportunities for drug repurposing: Primary screen for NB-EBc1 cells (AID 1347095). Further: potency means the concentration at half of the fitted maximal effect. The essentials:
as §1

The nature of assay [6]: qHTS of pediatric cancer cell lines to identify multiple opportunities for drug repurposing: Primary screen for U-2 OS cells (AID 1347096). Further: nearly all actives have a fitted effect of over 50% in size. The essentials:
as §2

Assay [7] can be described thus: qHTS of pediatric cancer cell lines to identify multiple opportunities for drug repurposing: Primary screen for NB1643 cells (AID 1347099). Further: nearly all actives have a fitted effect of over 50% in size. Further: potency means the concentration at half of the fitted maximal effect. The method, boiled down:
as §1

Assay [8] in a line: qHTS of pediatric cancer cell lines to identify multiple opportunities for drug repurposing: Primary screen for Rh18 cells (AID 1347102). Further: nearly all actives have a fitted effect of over 65% in size. Further: potency means the concentration at half of the fitted maximal effect. The method, boiled down:
as §2

Assay [9] can be described thus: qHTS of pediatric cancer cell lines to identify multiple opportunities for drug repurposing: Primary screen for BT-37 cells (AID 1347094). Further: potency means the concentration at half of the fitted maximal effect. The method, boiled down:
as §1

Records with an inconclusive call do not appear. The source made the active and inactive calls. The call rests on the fitted dose curve; in most records, active means well fitted curve in the direction sought with a large enough effect; inconclusive means small, poorly fitted or top-dose-only effect, or another doubt; inactive means no such curve, though single readings can be large; an effect the other way counts as inactive or inconclusive.

Turning to `CCN(CC)CCOc1ccc(/C(=C(\Cl)c2ccccc2)c2ccccc2)cc1`, the Potency in assay [1] is 26.6 µM (active); in assay [2], 30.7 µM (active); in assay [3] it was 18.8 µM (active); in assay [4] it was 15.5 µM (active).
With `O=C(CCC1CCN(Cc2ccccc2)CC1)c1ccc2c(c1)NCCCC2`, the Potency entry in assay [5], in assay [6], in [7], in assay [3] and in assay [8] was “inactive” throughout. Besides, in assay [2], the Potency was 30.7 µM (active).
In the case of `Cc1cc(OCCOCC[N+](C)(C)Cc2ccccc2)ccc1C(C)(C)CC(C)(C)C`, the Potency was 0.001 µM (active) in [9]; 13.3 µM (active) in assay [1]; 34.4 µM (active) in [2]; 21.1 µM (active) in assay [3]; 6.17 µM (active) in [4]; 10.6 µM (active) in assay [8]. Also, in [7], the Potency entry was “inactive”.
Regarding `O=[N+]([O-])c1ccc(O)c2ncccc12`, the Potency in assay [5] is 2.37 µM (active); in assay [1], 10.6 µM (active); in assay [2] it was 3.44 µM (active); in [7] it was 1.88 µM (active); in [3] it was 3.76 µM (active); in assay [4] it was 5.5 µM (active).
Consider `CCCC(=O)O[C@]1(C(=O)CCl)[C@@H](C)C[C@H]2[C@@H]3CCC4=CC(=O)C=C[C@]4(C)[C@@]3(F)C(=O)C[C@@]21C`, for which the Potency result in assay [6], in assay [2], in assay [7] and in [8] was “inactive” throughout.
Take `Nc1nnnn1-c1ccccc1`: the Potency result in assay [5], in [6], in assay [1], in [2], in assay [3] and in [4] was “inactive” in each case. Besides, the Potency entry in [8] is “inactive”.
With `CN1CCCN(C(c2ccccc2)c2ccc(Cl)cc2)CC1` (stereo not drawn), the Potency result in [5] and in assay [6] was “inactive” in each case. Besides, the values for the Potency in assay [2] and in assay [3] were 15.4 µM (active) and 15 µM (active), respectively.
As to `CC(C)(c1ccc(O)cc1)c1ccc(O)cc1`, the Potency entry in assay [5], in assay [6], in assay [7], in [3] and in [8] was “inactive” throughout.
Consider `CC(CC1c2ccccc2CCc2ccccc21)CN(C)C` (stereo not drawn), for which the Potency result in [5], in assay [7], in assay [3] and in [8] was “inactive” in each case.
For the molecule `CC(=O)OCC[N+](C)(C)C`, the Potency entry in assay [5], in [2], in [7], in assay [3], in [4] and in assay [8] was “inactive” each time.
As for `C=CCNc1nc(NCC=C)nc(N2CCN(C(c3ccc(F)cc3)c3ccc(F)cc3)CC2)n1`, the Potency entry in assay [5], in assay [6], in assay [2], in assay [7] and in assay [3] was “inactive” throughout.
Take `CC(=O)Oc1ccc(C2(c3ccc(OC(C)=O)cc3)Oc3ccccc3NC2=O)cc1`: the Potency in assay [1] was 11.9 µM (active); in assay [4] it was 19.5 µM (active). Moreover, the Potency entry in assay [8] was “inactive”.
On to `CCOC(=O)N1CCC(n2c(=O)[nH]c3cc(Cl)ccc32)CC1`, for which the Potency result in assay [1], in assay [2], in assay [7], in assay [3] and in assay [8] was “inactive” in each case.
Regarding `NCC(=O)O`, the Potency entry in [5], in assay [6], in [1], in [2], in [7] and in [3] was “inactive” each time. The Potency entry in [4] and in [8] was “inactive” in each case.
For `COc1ccc([C@@H]2Sc3ccccc3NC(=O)[C@@H]2O)cc1`, the Potency entry in [6], in assay [7] and in assay [8] was “inactive” throughout.
Turning to `CN(C)CCOC(c1ccccc1)c1ccc(Br)cc1` (stereo not drawn), the Potency result in assay [5], in assay [6], in assay [1], in [7], in assay [3] and in [4] was “inactive” in each case. In addition, in assay [8], the Potency entry was “inactive”. In addition, in assay [2], the Potency was 15.4 µM (active).
Turning to `CCCN(CCC)C(=O)C(CCC(=O)OCCCN1CCN(CCOC(=O)Cc2c(C)n(C(=O)c3ccc(Cl)cc3)c3ccc(OC)cc23)CC1)NC(=O)c1ccccc1` (stereo not drawn), the Potency entry in assay [7] and in [4] was “inactive” throughout.
Consider `Nc1ccc2c(c1)CN1C(=O)c3ccccc3C1=N2`, for which the Potency in [5] is 0.651 µM (active).
Regarding `CCCCCCOC(=O)NC(=N)c1ccc(NCc2nc3cc(C(=O)N(CCC(=O)OCC)c4ccccn4)ccc3n2C)cc1`, the Potency result in assay [6], in assay [7] and in assay [8] was “inactive” each time.
Consider `Nc1cc(C(F)(F)F)ccc1S`, for which the Potency entry in [9] and in assay [3] was “inactive” throughout.
As for `CCCCCCCCCCCCCCCC[N+](C)(C)Cc1ccccc1`, the Potency in assay [9] was 30.9 µM (active); in [1], 23.7 µM (active); in assay [3], 21.1 µM (active); in assay [4], 11 µM (active); in assay [8], 11.9 µM (active).
As to `Cc1cccc(N(C)C(=S)Oc2ccc3c(c2)C2CCC3C2)c1` (stereo not drawn), the Potency entry in assay [2] and in [3] was “inactive” each time.
For the molecule `Cc1c(C)c2c(c(C)c1OC(=O)CCC(=O)OCCO)CC[C@@](C)(CCC[C@H](C)CCC[C@H](C)CCCC(C)C)O2`, the Potency result in assay [1] is “inactive”.
Consider `O=C(c1cc(O)c(O)c(O)c1)c1ccc(O)c(O)c1O`, for which the Potency entry in [5], in [7] and in assay [8] was “inactive” throughout. The Potency in assay [1] was 26.6 µM (active).
On to `c1ccc(C(O[C@H]2CCCN(CCc3ccc4c(c3)OCO4)C2)c2ccccc2)cc1`, for which the Potency entry in assay [5], in assay [1], in assay [7], in assay [3], in assay [4] and in assay [8] was “inactive” each time.
For the molecule `NC(=O)C1(N2CCCCC2)CCN(CCCN2c3ccccc3CCc3ccc(Cl)cc32)CC1`, the results for the Potency in assay [1], in assay [2] and in assay [4] were 21.1 µM (active), 13.7 µM (active) and 19.5 µM (active), respectively.
In the case of `COC(=O)C1=C(C)NC(COC(N)=O)=C(C(=O)OC(C)C)C1c1cccc(Cl)c1Cl` (stereo not drawn), the Potency result in assay [5], in [6], in [7], in [3] and in assay [8] was “inactive” throughout. Also, the Potency in assay [2] was 24.4 µM (active).
With `CC(C(O)c1ccccc1)N(C)CCOC(c1ccccc1)c1ccccc1` (stereo not drawn), the results for the Potency in [2] and in assay [4] were 30.7 µM (active) and 21.9 µM (active), respectively. The Potency entry in [7] was “inactive”.
`CCOC(=O)C1=C(C)NC(C)=C(C(=O)OCC)C1c1ccccc1/C=C/C(=O)OC(C)(C)C`: the Potency in assay [2] was 27.3 µM (active).
For `CC(=O)[C@H]1CC[C@H]2[C@@H]3C=CC4=CC(=O)CC[C@@]4(C)[C@@H]3CC[C@]12C`, the Potency result in assay [5], in assay [6], in assay [1], in assay [2], in [7] and in [4] was “inactive” each time. Further, the Potency entry in assay [8] is “inactive”.
For the molecule `N[C@@H](Cc1cc(I)c(O)c(I)c1)C(=O)O`, the Potency result in assay [6], in assay [2], in assay [7], in assay [3], in [4] and in assay [8] was “inactive” each time.
On to `Cc1cccc(N(C)C(=S)Oc2ccc3c(c2)CCC3)c1`, for which the Potency result in [9], in assay [6], in assay [7], in assay [3] and in assay [8] was “inactive” in each case.
Take `CCCC(=O)c1cc(O)c(O)cc1O`: the Potency result in assay [6] and in assay [7] was “inactive” throughout.
On to `Cc1cc(O)c(C)c(C)c1O`, for which the Potency result in assay [9], in assay [1], in [2], in assay [7], in assay [4] and in [8] was “inactive” in each case. For the same molecule, in [3], the Potency is 16.8 µM (active).
For `CC(C)C[C@H](NC(=O)CNC(=O)[C@H](Cc1ccc(O)cc1)NC(=O)[C@H](CO)NC(=O)[C@H](Cc1c[nH]c2ccccc12)NC(=O)[C@H](Cc1cnc[nH]1)NC(=O)[C@@H]1CCC(=O)N1)C(=O)N[C@@H](CCCN=C(N)N)C(=O)N1CCC[C@H]1C(=O)NCC(N)=O` (stereo in doubt), the Potency result in [5], in assay [6], in assay [2], in [7], in assay [3] and in [4] was “inactive” each time. For the same molecule, the Potency entry in assay [8] is “inactive”.
